Data published in PubChem BioAssay (EPA / NIEHS).
“And” between values parts separate entries of the source, which are not always exact repeats. Equal entries are not always repeated. Inconclusive results are not listed. Some structures have more than one record in an assay (separate samples or runs), and their calls can disagree. The source made the active and inactive calls. The calls were made as follows, unless noted: active = hit-call score of the fitted dose curve at least 0.9, where 1 is the maximum; inactive = score below 0.9.

Columns and labels:
[1] = read-out: Plasminogen activator inhibitor-1 (PAI1), SERPINE1 (gene 5054); assay: BSK_CASM3C_PAI1: BioMAP Diversity Plus: CASM3C Assay for Plasminogen activator inhibitor-1 (PAI1) Biomarker Activity (AID 2284284); conditions: primary human coronary artery smooth muscle cells;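 also: PAI-1 protein level measured by ELISA 24 h after dosing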
[2] = read-out: Monocyte Chemoattractant Protein-1 (MCP1), CCL2 (gene 6347); assay: BSK_hDFCGF_MCP1: BioMAP Diversity Plus: hDFCGF Assay for Monocyte Chemoattractant Protein-1 (MCP1) Biomarker Activity (AID 2284285); conditions: primary human foreskin fibroblasts
Procedure, shortened: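 Human foreskin fibroblasts (hDFCGF system) were exposed to compound and secreted MCP-1 was measured by ELISA after 24 hours. Activity was fitted relative to DMSO. Cytotoxicity was checked by SRB total-protein staining in parallel cultures.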

[3] = read-out: Vascular cell adhesion molecule 1 (VCAM1), VCAM1 (gene 7412); assay: BSK_IMphg_VCAM1: BioMAP Diversity Plus: IMphg Assay for Vascular cell adhesion molecule 1 (VCAM1) Biomarker Activity (AID 2284286); conditions: primary human endothelial cells with macrophages
Procedure, shortened: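 Human venular endothelial cells co-cultured with macrophages; VCAM-1 quantified by ELISA 24 h after dosing, fitted in the positive direction against DMSO. Cytotoxicity was checked in parallel cultures by SRB total-protein staining (0.1% SRB after 10% TCA fixation, 560 nm).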

[4] = read-out: Intercellular Adhesion Molecule 1 (ICAM1), ICAM1 (gene 3383); assay: BSK_hDFCGF_ICAM1: BioMAP Diversity Plus: hDFCGF Assay for Intercellular Adhesion Molecule 1 (ICAM1) Biomarker Activity (AID 2284287); conditions: primary human foreskin fibroblasts
Procedure, shortened: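 Primary human foreskin fibroblasts (hDFCGF system) dosed with chemical; ICAM-1 quantified by ELISA at 24 h relative to DMSO. Parallel SRB total-protein staining to assess overt cytotoxicity.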

CD40, CD40 (gene 958) = assay: BSK_IMphg_CD40: BioMAP Diversity Plus: IMphg Assay for CD40 Biomarker Activity (AID 2284288); conditions: primary human endothelial cells with macrophages
Procedure, shortened: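 Venular endothelial cells co-cultured with macrophages (human primary), CD40 measured by ELISA 24 h after dosing. Positive-direction fit vs DMSO baseline; cytotoxicity tracked by SRB total-protein staining in parallel cultures.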

[5] = read-out: TIMP metallopeptidase inhibitor 2 (TIMP2), TIMP2 (gene 7077); assay: BSK_hDFCGF_TIMP2: BioMAP Diversity Plus: hDFCGF Assay for TIMP metallopeptidase inhibitor 2 (TIMP2) Biomarker Activity (AID 2284289); conditions: primary human foreskin fibroblasts
Procedure, shortened: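 Primary human foreskin fibroblasts in the hDFCGF system, dosed for 24 h; TIMP-2 level measured by ELISA, fitted in the positive direction against DMSO; cytotoxicity checked in parallel by sulforhodamine B total protein staining.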

[6] = read-out: Interleukin-1 alpha (IL1a), IL1A (gene 3552); assay: BSK_IMphg_IL1a: BioMAP Diversity Plus: IMphg Assay for Interleukin-1 alpha (IL1a) Biomarker Activity (AID 2284290); conditions: primary human endothelial cells with macrophages
Procedure, shortened: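 Human venular endothelial cells co-cultured with macrophages, IMphg system. IL-1α is measured by ELISA 24 h after dosing and fitted in the positive direction against DMSO. Cytotoxicity is assessed by SRB staining of parallel cultures.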

[7] = read-out: E-selectin (Homo sapiens) (UniProt P16581); assay: BSK_IMphg_ESelectin: BioMAP Diversity Plus: IMphg Assay for Eselectin Biomarker Activity (AID 2284291); conditions: primary human endothelial cells with macrophages
Procedure, shortened: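 Human venular endothelial cell–macrophage co-culture, E-selectin measured by ELISA 24 h after chemical dosing. Signal fitted in the positive direction against DMSO as negative control and baseline.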

[8] = read-out: Macrophage colony-stimulating factor (MCSF), CSF1 (gene 1435); assay: BSK_IMphg_MCSF: BioMAP Diversity Plus: IMphg Assay for Macrophage colony-stimulating factor (MCSF) Biomarker Activity (AID 2284293); conditions: primary human endothelial cells with macrophages
Procedure, shortened: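 Co-culture of human venular endothelial cells and macrophages, 24 hours of chemical exposure. M-CSF quantified by ELISA, with parallel SRB total-protein staining for cytotoxicity; activity fitted relative to DMSO.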

[9] = read-out: Interleukin-10 (IL10), IL10 (gene 3586); assay: BSK_IMphg_IL10: BioMAP Diversity Plus: IMphg Assay for Interleukin-10 (IL10) Biomarker Activity (AID 2284294); conditions: primary human endothelial cells with macrophages
Procedure, shortened: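 Human venular endothelial cells cocultured with macrophages, dosed 24 h; IL-10 measured by ELISA, activity relative to DMSO. Cytotoxicity assessed in parallel cultures by sulforhodamine B total-protein staining.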

[10] = BSK_IMphg_SRB.Mphg: Macrophage Viability Assessment in the BioMAP Diversity Plus: IMphg Assay (AID 2284295); conditions: primary human endothelial cells with macrophages
Procedure, shortened: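 Venular endothelial cells co-cultured with macrophages, read 24 h after dosing. Total protein measured by 0.1% SRB staining after 10% TCA fixation, absorbance at 560 nm. Fitted in positive direction against DMSO baseline.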

[11] = read-out: Thrombomodulin, THBD (gene 7056); assay: BSK_LPS_Thrombomodulin: BioMAP Diversity Plus: LPS Assay for Thrombomodulin Biomarker Activity (AID 2284296); conditions: primary human HUVEC with PBMC
Procedure, shortened: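 Human umbilical vein endothelial cells co-cultured with PBMC and stimulated with LPS; cell-surface thrombomodulin measured by ELISA 24 hours after compound. Gain or loss versus DMSO; cytotoxicity checked by SRB staining in parallel cultures.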

CD69, CD69 (gene 969) = assay: BSK_LPS_CD69: BioMAP Diversity Plus: LPS Assay for CD69 Biomarker Activity (AID 2284303); conditions: primary human HUVEC with PBMC
Procedure, shortened: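 Human umbilical vein endothelial cells co-cultured with PBMC under LPS stimulation, chemical exposure 24 h; cell-surface CD69 measured by ELISA and fitted in the positive direction versus DMSO.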

[12] = IUF_NPC2c_oligodendrocyte_migration_120hr: Leibniz Research Institute for Environmental Medicine (IUF) 120-hour Neural Progenitor Cell Migration Assay for Oligodendrocyte Migration (NPC2c) (AID 2284297);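 also: O4-positive oligodendrocyte migration distance divided by radial glia migration distance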
Procedure, shortened: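 Exposure runs 5 days from differentiation onset at 37C, seven concentrations plus solvent control, DMSO at most 0.1%, applied to primary hNPC spheres on laminin. After fixation, O4 immunostaining gives oligodendrocyte distance from the sphere core, relative to radial glia migration.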

[13] = IUF_NPC2a_radial_glia_migration_120hr: Leibniz Research Institute for Environmental Medicine (IUF) 120-hour Neural Progenitor Cell Migration Assay for Radial Glia Migration (NPC2a) (AID 2284298)
Procedure, shortened: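 Migration distance in um, sphere core edge to migration-area edge, derived by nuclei-density algorithm from Hoechst images after 120 h compound exposure. Primary hNPC spheres differentiated on poly-D-lysine/laminin in N2 medium, 37C; medium half-replaced day 3.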

[14] = IUF_NPC2a_radial_glia_migration_72hr: Leibniz Research Institute for Environmental Medicine (IUF) 72-hour Neural Progenitor Cell Migration Assay for Radial Glia Migration (NPC2a) (AID 2284299)
Procedure, shortened: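 Primary hNPC spheres, fetal brain GW 16-19, on PDL/laminin; DMEM/F12 3:1 + 1% N2. Compound dosed day 0, 7 conc. + SC, half-medium refresh day 3. 72 h brightfield, migration distance core-to-front (um), 4 directions averaged.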

[15] = IUF_NPC2b_neuronal_migration_120hr: Leibniz Research Institute for Environmental Medicine (IUF) 120-hour Neural Progenitor Cell Migration Assay for Neuron Migration (NPC2b) (AID 2284300)
Procedure, shortened: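 TUBB3-positive neurons are imaged after 120 h of differentiation, and their mean distance from the sphere edge is normalised to radial glia migration. Single 0.3 mm fetal hNPC spheres on poly-D-lysine/laminin received 7 compound concentrations, ≤0.1% DMSO, refreshed at day 3.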

[16] = IUF_NPC3_neuronal_differentiation_120hr: Leibniz Research Institute for Environmental Medicine (IUF) 120-hour Neuronal Differentiation Assay (NPC3) (AID 2284301)
Procedure, shortened: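 Single 0.3 mm neurospheres from human fetal cortex were plated in differentiation medium containing test compound. Medium was half-replaced on day 3. After 120 h cells were fixed, immunostained and imaged, and neuronal fraction was scored against DMSO control.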

[17] = IUF_NPC4_neurite_length_120hr: Leibniz Research Institute for Environmental Medicine (IUF) 120-hour Neuronal Morphology Assay for Neurite Length (NPC4) (AID 2284302)
Procedure, shortened: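 Read-out is mean neurite length in µm of TUBB3-positive neurons, skeletonized from high-content fluorescence images after 120 h. Single 0.3 mm primary human neural progenitor spheres differentiated on poly-D-lysine/laminin under continuous compound exposure; DMSO was baseline.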

[18] = IUF_NPC5_oligodendrocyte_differentiation_120hr: Leibniz Research Institute for Environmental Medicine (IUF) 120-hour Oligodendrocyte Differentiation Assay (NPC5) (AID 2284304; active = hit-call score of the fitted dose curve at least 0.9, where 1 is the maximum;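 also: primary human fetal neural progenitor spheres plated to migrate and differentiate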)
Procedure, shortened: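 Oligodendrocyte differentiation scored as O4-positive cells, found by CNN image analysis, as percent of Hoechst-stained nuclei in the migration area. Scoring followed 5 days of exposure of plated hNPC neurospheres differentiating in DMEM/F12 N2 medium at 37C, with compound refreshed at day 3.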

Measured: AC50

Sequence of E-selectin (Homo sapiens) (P16581 whole entry, looked up): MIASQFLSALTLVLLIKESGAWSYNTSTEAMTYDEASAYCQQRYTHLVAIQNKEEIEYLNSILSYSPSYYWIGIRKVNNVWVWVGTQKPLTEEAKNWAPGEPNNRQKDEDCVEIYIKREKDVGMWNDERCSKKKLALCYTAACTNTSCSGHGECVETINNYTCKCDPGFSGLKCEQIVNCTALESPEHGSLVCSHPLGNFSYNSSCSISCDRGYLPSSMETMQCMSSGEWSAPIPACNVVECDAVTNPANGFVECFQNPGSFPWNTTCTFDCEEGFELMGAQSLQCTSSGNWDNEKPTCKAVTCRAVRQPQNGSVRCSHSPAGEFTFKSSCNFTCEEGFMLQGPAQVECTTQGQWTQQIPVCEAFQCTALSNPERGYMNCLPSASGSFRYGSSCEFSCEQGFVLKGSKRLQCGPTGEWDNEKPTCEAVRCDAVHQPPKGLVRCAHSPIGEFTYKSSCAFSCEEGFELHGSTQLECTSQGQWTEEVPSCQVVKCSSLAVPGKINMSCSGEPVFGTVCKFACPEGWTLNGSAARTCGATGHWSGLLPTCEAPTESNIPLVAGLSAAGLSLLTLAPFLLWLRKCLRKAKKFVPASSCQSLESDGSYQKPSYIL

O=C(O)C(F)(F)C(F)(F)C(=O)O
not listed: [12] | [13] | [14] | [15] | [16] | [17] | [18]
inactive: all other assays above

CC(C)(C)c1ccccc1OP(=O)(Oc1ccccc1)Oc1ccccc1
inactive: [12] | [14] | [15] | [16] | [17]
active: [13] 10 µM | [18] 4.35 µM

CCOP(=S)(OCC)SCSCC
inactive: [12] | [13] | [14] | [15] | [16] | [17] | [18]

C=CC(=O)OCC(F)(F)C(F)F
active: [2] 40.7 µM and 41.8 µM | [3] 30 µM | [4] 43.5 µM and 29.6 µM | CD40, CD40 (gene 958) 21.6 µM and 23.6 µM | [5] 5.95 µM and 20.8 µM | [7] 44.6 µM | [9] 43.4 µM and 39.2 µM | [11] 30 µM and 39 µM | CD69, CD69 (gene 969) 43.8 µM
inactive: [1] | [3] | [6] | [7] | [8] | [10] | CD69, CD69 (gene 969)

OCC(F)(F)OC(F)(F)C(F)(F)OC(F)(F)C(F)(F)OC(F)(F)CO
inactive: [1] | [3] | [4] | CD40, CD40 (gene 958) | [5] | [6] | [7] | [8] | [10] | [11] | CD69, CD69 (gene 969)
active: [2] 30 µM and 23.7 µM | [4] 33.8 µM | CD40, CD40 (gene 958) 30 µM | [5] 8.46 µM | [7] 5.2 µM | [8] 24.7 µM | [9] 30 µM | [11] 4.54 µM

FC(F)(F)C(F)(C(F)(F)F)C(F)(F)C(F)(F)CC1CO1 (stereo not given)
inactive: [1] | [2] | [3] | [4] | CD40, CD40 (gene 958) | [5] | [6] | [7] | [8] | [9] | [10] | [11] | CD69, CD69 (gene 969)
active: [5] 0.319 µM

CC(O)C(F)(F)C(F)(F)F (stereo not given)
inactive: [1] | [2] | [3] | [4] | CD40, CD40 (gene 958) | [5] | [6] | [7] | [8] | [9] | [10] | [11] | CD69, CD69 (gene 969)
active: CD40, CD40 (gene 958) 2.17 µM

CO/N=C(/C(=O)OC)c1ccccc1COc1ccccc1C
inactive: [12] | [15] | [17]
active: [13] 22.9 µM | [14] 21 µM | [16] 2.33 µM | [18] 13.9 µM

CCCCOCCOP(=O)(OCCOCCCC)OCCOCCCC
inactive: [12] | [13] | [14] | [15] | [16] | [17]
active: [18] 3.24 µM

O=C(O)C(F)(F)OC(F)(F)C(F)(F)OC(F)(F)C(=O)O
not listed: [12] | [13] | [14] | [15] | [16] | [17] | [18]
inactive: all other assays above

NC(=O)C(F)(F)C(F)(F)F
not listed: [12] | [13] | [14] | [15] | [16] | [17] | [18]
inactive: all other assays above
